For 35 targets, log2 fold change results are on record in the supplement of paper PMC10849652.

The full data set covers some 7,900 targets. This sample favours those with a hit. About 0.6% of all pairs of compound and target were hits. A number with no mark means an inactive call.

Chain of UniProt Q8NEZ2 (Q8NEZ2 whole entry, looked up): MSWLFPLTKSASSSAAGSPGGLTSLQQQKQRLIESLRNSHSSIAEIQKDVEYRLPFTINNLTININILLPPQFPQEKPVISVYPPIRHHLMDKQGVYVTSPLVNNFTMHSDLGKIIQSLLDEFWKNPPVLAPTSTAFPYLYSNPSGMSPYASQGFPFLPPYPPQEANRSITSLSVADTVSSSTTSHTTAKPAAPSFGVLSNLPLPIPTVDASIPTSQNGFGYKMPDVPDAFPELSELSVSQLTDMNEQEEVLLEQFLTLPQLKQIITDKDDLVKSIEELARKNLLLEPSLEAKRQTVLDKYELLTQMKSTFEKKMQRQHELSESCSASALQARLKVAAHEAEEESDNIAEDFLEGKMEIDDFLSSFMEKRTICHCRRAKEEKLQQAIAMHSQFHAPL
Chain of UniProt Q5VIR6 (Q5VIR6 whole entry, looked up): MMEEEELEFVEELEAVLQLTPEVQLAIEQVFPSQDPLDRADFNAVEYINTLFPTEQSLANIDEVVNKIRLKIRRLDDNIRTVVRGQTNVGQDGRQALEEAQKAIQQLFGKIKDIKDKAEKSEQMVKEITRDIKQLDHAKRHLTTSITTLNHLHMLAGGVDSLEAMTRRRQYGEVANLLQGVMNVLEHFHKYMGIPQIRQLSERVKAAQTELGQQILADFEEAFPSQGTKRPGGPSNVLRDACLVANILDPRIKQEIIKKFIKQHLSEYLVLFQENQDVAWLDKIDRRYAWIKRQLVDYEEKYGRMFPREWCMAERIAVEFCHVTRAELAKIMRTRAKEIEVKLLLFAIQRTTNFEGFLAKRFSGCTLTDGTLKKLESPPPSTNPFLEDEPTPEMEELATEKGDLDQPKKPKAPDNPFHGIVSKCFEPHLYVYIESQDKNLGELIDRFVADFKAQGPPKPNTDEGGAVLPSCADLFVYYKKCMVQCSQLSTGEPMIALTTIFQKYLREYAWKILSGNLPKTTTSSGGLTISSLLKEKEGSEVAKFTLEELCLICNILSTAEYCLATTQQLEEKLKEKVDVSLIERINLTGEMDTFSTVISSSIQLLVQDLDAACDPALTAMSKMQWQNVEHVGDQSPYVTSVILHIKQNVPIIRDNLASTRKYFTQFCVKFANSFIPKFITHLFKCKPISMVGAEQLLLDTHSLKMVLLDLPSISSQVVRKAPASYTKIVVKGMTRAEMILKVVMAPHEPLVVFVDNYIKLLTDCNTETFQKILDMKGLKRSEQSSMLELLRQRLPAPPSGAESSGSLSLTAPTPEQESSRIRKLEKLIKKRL
Chain of UniProt Q9H4A3 (Q9H4A3 whole entry, looked up): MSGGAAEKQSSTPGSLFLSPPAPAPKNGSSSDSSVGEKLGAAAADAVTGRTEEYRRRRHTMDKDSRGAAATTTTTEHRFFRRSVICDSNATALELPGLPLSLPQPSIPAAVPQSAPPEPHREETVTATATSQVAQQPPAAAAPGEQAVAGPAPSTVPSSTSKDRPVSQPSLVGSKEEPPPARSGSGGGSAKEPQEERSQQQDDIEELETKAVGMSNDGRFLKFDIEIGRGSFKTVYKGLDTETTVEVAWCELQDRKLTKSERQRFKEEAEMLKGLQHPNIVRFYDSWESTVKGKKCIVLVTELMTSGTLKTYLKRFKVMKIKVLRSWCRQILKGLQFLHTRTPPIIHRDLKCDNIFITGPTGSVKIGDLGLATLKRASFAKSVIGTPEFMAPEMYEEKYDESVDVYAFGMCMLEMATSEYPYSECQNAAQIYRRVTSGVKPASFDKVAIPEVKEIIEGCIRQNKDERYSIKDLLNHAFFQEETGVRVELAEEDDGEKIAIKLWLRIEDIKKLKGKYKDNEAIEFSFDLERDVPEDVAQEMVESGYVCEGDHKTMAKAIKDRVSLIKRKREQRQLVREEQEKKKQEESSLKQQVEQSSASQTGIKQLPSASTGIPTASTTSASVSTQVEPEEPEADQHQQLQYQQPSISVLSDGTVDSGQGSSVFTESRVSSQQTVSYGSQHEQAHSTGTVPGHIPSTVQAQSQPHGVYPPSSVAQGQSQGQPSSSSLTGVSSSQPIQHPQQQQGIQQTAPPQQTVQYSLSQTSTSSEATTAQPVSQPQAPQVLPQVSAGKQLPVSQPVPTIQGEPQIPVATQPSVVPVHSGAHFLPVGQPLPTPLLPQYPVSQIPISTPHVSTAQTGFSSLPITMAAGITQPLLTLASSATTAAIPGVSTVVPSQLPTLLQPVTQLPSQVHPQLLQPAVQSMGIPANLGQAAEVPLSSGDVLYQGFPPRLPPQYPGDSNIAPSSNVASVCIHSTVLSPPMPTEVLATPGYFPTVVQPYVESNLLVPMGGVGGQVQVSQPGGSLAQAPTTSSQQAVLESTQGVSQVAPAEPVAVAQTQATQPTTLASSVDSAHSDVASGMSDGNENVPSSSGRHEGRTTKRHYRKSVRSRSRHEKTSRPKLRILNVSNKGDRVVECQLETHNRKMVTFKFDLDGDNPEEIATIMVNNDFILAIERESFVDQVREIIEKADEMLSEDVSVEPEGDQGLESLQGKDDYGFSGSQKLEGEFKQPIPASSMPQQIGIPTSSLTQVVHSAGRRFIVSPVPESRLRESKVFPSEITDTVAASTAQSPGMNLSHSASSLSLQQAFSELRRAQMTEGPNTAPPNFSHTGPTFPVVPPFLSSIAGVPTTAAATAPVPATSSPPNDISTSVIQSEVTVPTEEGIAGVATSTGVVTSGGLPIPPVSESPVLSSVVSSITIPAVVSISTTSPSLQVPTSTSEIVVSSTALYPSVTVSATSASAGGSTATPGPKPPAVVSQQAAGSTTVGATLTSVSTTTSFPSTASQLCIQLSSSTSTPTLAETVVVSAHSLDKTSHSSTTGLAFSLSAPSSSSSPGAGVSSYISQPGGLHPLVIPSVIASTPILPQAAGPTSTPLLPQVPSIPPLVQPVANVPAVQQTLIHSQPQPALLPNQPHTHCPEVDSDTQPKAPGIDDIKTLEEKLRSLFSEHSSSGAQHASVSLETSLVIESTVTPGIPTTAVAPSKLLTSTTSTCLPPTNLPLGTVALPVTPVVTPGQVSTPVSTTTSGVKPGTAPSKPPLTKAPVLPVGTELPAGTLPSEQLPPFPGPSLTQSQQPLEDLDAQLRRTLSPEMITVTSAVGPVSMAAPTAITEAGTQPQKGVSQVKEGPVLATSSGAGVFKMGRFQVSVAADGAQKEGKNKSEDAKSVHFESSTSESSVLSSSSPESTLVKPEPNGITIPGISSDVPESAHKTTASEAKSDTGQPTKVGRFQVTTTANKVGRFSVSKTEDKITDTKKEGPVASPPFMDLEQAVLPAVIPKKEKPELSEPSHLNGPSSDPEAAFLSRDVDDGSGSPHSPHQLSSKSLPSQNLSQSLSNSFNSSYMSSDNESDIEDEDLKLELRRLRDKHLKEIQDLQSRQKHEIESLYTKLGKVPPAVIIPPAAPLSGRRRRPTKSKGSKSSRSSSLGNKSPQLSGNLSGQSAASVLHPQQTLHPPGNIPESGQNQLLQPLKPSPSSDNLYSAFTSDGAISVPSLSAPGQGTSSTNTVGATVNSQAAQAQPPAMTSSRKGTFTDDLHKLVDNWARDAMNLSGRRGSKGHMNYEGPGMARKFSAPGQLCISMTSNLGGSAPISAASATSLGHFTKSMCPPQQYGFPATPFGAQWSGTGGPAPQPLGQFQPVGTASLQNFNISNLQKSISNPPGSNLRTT
Chain of UniProt P68366 (P68366 whole entry, looked up): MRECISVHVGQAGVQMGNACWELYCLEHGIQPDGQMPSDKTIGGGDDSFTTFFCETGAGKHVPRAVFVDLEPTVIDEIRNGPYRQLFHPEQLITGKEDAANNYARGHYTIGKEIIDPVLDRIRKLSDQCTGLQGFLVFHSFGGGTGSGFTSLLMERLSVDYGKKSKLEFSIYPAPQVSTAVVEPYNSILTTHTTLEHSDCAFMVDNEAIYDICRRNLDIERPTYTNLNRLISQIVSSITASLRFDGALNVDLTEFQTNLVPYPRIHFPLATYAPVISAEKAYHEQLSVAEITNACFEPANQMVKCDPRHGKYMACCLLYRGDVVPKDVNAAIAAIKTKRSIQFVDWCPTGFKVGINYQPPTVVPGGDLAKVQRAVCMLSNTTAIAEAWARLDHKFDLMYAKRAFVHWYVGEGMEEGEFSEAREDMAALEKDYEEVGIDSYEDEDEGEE
Chain of UniProt Q9C037 (Q9C037 whole entry, looked up): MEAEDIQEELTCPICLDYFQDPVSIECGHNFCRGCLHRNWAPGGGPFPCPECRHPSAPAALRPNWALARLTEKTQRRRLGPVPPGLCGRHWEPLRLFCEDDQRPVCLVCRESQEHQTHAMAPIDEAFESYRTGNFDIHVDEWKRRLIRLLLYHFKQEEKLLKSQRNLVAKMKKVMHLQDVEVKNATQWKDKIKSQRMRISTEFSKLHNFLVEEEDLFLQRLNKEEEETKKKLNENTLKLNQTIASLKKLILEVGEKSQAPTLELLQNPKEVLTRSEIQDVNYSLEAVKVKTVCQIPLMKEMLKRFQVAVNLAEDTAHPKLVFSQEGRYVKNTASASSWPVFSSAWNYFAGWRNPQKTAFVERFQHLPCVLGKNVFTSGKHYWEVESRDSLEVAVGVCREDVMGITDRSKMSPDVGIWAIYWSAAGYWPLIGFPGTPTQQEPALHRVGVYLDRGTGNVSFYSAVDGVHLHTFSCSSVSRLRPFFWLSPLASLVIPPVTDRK
Chain of UniProt O95857 (O95857 whole entry, looked up): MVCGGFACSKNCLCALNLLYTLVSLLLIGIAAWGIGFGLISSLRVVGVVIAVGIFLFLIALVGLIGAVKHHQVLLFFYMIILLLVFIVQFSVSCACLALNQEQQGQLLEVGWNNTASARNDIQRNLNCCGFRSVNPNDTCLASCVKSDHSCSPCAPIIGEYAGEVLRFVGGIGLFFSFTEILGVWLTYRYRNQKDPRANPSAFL
Chain of UniProt Q6PID6 (Q6PID6 whole entry, looked up): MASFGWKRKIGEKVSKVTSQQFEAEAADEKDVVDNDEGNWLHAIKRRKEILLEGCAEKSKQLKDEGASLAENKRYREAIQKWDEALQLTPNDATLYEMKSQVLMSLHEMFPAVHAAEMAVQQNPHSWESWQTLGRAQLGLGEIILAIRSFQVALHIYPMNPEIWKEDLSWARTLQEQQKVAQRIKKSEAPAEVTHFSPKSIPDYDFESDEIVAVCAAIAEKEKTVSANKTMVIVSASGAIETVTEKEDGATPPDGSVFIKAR

Compound in one test: CCn1c(C(=O)N(C2CC2)C2CC2)cc2c3c(ncn3C)c(Nc3cc(C)n(C)n3)nc21
Description: log2 fold change, soluble protein after heating vs DMSO (PISA); higher = thermal stabilisation; K562 cells, 10 uM, 30 min; active = over 0.2 and 3.5 SD of the protein, either way, in both replicates (recomputed). The essentials: (§1)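 Aliquots of K562 cells (2×10^6 cells/mL) treated with 10 μM compound for 30 min were heated for 3 min over 48°C-58°C. After pooling and extraction in PBS with 0.5% NP-40 at 4°C, soluble protein from a 21,000xg, 90 min spin was quantified by TMTpro 16plex LC-MS/MS with channel sums equalised. Thermal stability is expressed against control samples, from duplicates, as a log2 fold change.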
For VPS11 (UniProt Q9H270), the log2 fold change was -0.097.

As for TXNL4B (UniProt Q9NX01), the log2 fold change is -0.015.

As to USP3 (UniProt Q9Y6I4), the log2 fold change is -0.051.

Take TRIM4 (UniProt Q9C037): the log2 fold change was 0.063.

For TMEM128 (UniProt Q5BJH2), the log2 fold change is 0.006.

VPS53 isoform 4 (UniProt Q5VIR6): the log2 fold change is -0.094.

Turning to VPS37A (UniProt Q8NEZ2), the log2 fold change is -0.001.

For TUBA4A (UniProt P68366), the log2 fold change was -0.002.

On to VDAC1 (UniProt P21796), for which the log2 fold change is 0.023.

Turning to UBA52 (UniProt P62987), the log2 fold change is 0.071.

Regarding VPS28 (UniProt Q9UK41), the log2 fold change was 0.001.

For the target UNC119B (UniProt A6NIH7), the log2 fold change was -0.134.

On to TRMT61A (UniProt Q96FX7), for which the log2 fold change is 0.028.

For the target WNK1 isoform 7 (UniProt Q9H4A3), the log2 fold change is -0.012.

For TSPAN13 (UniProt O95857), the log2 fold change was 0.097.

As to TTI2 (UniProt Q6NXR4), the log2 fold change is -0.016.

TTC33 (UniProt Q6PID6): the log2 fold change is 0.012.

For UTP3 (UniProt Q9NQZ2), the log2 fold change was -0.007.

As to ULBP1 (UniProt Q9BZM6), the log2 fold change is -0.013.

For the target VPS13B (UniProt Q7Z7G8), the log2 fold change is -0.016.

Consider TMEM70 (UniProt Q9BUB7), for which the log2 fold change was 0.257 (active).

For UBE4B isoform 4 (UniProt O95155), the log2 fold change is 0.

Regarding VPS72 isoform 2 (UniProt Q15906), the log2 fold change was 0.101.

Regarding UBIAD1 (UniProt Q9Y5Z9), the log2 fold change was -0.009.

For TRIM44 (UniProt Q96DX7), the log2 fold change was 0.014.

On to UGDH (UniProt O60701), for which the log2 fold change is -0.076.

Take TRABD (UniProt Q9H4I3): the log2 fold change was 0.128.

Consider WEE1 (UniProt P30291), for which the log2 fold change is 0.003.

In the case of UCHL5 isoform 3 (UniProt Q9Y5K5), the log2 fold change was 0.107.

For UFM1 (UniProt P61960), the log2 fold change was -0.026.

For the target TSC2 (UniProt P49815), the log2 fold change was -0.295.

With TMEM9B (UniProt Q9NQ34), the log2 fold change is 0.035.

Take VKORC1 (UniProt Q9BQB6): the log2 fold change was -0.078.

In the case of TMEM179B (UniProt Q7Z7N9), the log2 fold change is 0.026.

Compound in the next test: CCn1cc(-c2ccnc3[nH]c(-c4cccc(CN(C)C)c4)cc23)c(-c2ccc(NC(=O)N(C)C)cc2)n1
The description is as above. An outline of the steps:
as §1
For the target VPS11 (UniProt Q9H270), the log2 fold change is -0.074.

With TXNL4B (UniProt Q9NX01), the log2 fold change was -0.069.

Turning to USP3 (UniProt Q9Y6I4), the log2 fold change was -0.037.

On to TRIM4 (UniProt Q9C037), for which the log2 fold change is -0.069.

Turning to VPS53 isoform 4 (UniProt Q5VIR6), the log2 fold change is 0.022.

On to VPS37A (UniProt Q8NEZ2), for which the log2 fold change is -0.068.

As for TUBA4A (UniProt P68366), the log2 fold change was -0.064.

As for VDAC1 (UniProt P21796), the log2 fold change was -0.009.

Consider UBA52 (UniProt P62987), for which the log2 fold change is 0.351.

On to VPS28 (UniProt Q9UK41), for which the log2 fold change is -0.048.

Take UNC119B (UniProt A6NIH7): the log2 fold change is -0.104.

Turning to TRMT61A (UniProt Q96FX7), the log2 fold change is 0.043.

Turning to WNK1 isoform 7 (UniProt Q9H4A3), the log2 fold change was -0.005.

For TSPAN13 (UniProt O95857), the log2 fold change is -0.098.

TTC33 (UniProt Q6PID6): the log2 fold change was -0.449 (active).

Take UTP3 (UniProt Q9NQZ2): the log2 fold change is 0.236.

On to VPS13B (UniProt Q7Z7G8), for which the log2 fold change was -0.008.

On to TMEM70 (UniProt Q9BUB7), for which the log2 fold change is -0.055.

On to UBE4B isoform 4 (UniProt O95155), for which the log2 fold change was -0.005.

For UBIAD1 (UniProt Q9Y5Z9), the log2 fold change was 0.027.

For TRIM44 (UniProt Q96DX7), the log2 fold change is 0.005.

Take UGDH (UniProt O60701): the log2 fold change was 0.031.

In the case of TRABD (UniProt Q9H4I3), the log2 fold change is -0.108.

As to UBXN8 (UniProt O00124), the log2 fold change was -0.039.

With WEE1 (UniProt P30291), the log2 fold change was -0.209.

Turning to TSC2 (UniProt P49815), the log2 fold change was 0.016.

For the target TMEM9B (UniProt Q9NQ34), the log2 fold change was 0.049.

As to VKORC1 (UniProt Q9BQB6), the log2 fold change is 0.008.

As to TMEM179B (UniProt Q7Z7N9), the log2 fold change was 0.039.

Compound in another test: CN(C)CC(=O)Nc1ccc2[nH]c(=O)c3ccccc3c2c1
The description is as above. An outline of the steps: as §1
Turning to VPS11 (UniProt Q9H270), the log2 fold change is 0.059.

Turning to TXNL4B (UniProt Q9NX01), the log2 fold change was 0.186.

For USP3 (UniProt Q9Y6I4), the log2 fold change is 0.063.

On to TRIM4 (UniProt Q9C037), for which the log2 fold change was 0.03.

TMEM128 (UniProt Q5BJH2): the log2 fold change is 0.149.

In the case of VPS53 isoform 4 (UniProt Q5VIR6), the log2 fold change was 0.007.

In the case of VPS37A (UniProt Q8NEZ2), the log2 fold change is 0.165.

Turning to TUBA4A (UniProt P68366), the log2 fold change is -0.013.

For VDAC1 (UniProt P21796), the log2 fold change is -0.005.

UBA52 (UniProt P62987): the log2 fold change is -0.256.

For the target VPS28 (UniProt Q9UK41), the log2 fold change is 0.011.

Regarding UNC119B (UniProt A6NIH7), the log2 fold change was -0.023.

For TRMT61A (UniProt Q96FX7), the log2 fold change was -0.098.

On to WNK1 isoform 7 (UniProt Q9H4A3), for which the log2 fold change is 0.005.

As to TSPAN13 (UniProt O95857), the log2 fold change was 0.512 (active).

For TTI2 (UniProt Q6NXR4), the log2 fold change is 0.09.

As for TTC33 (UniProt Q6PID6), the log2 fold change was -0.075.

For the target UTP3 (UniProt Q9NQZ2), the log2 fold change was -0.052.

Regarding ULBP1 (UniProt Q9BZM6), the log2 fold change is -0.019.

As to VPS13B (UniProt Q7Z7G8), the log2 fold change was -0.028.

As for TMEM70 (UniProt Q9BUB7), the log2 fold change is 0.001.

As to UBE4B isoform 4 (UniProt O95155), the log2 fold change is 0.01.

With VPS72 isoform 2 (UniProt Q15906), the log2 fold change was -0.052.

Take UBIAD1 (UniProt Q9Y5Z9): the log2 fold change is -0.011.

Turning to TRIM44 (UniProt Q96DX7), the log2 fold change is -0.004.

Consider UGDH (UniProt O60701), for which the log2 fold change was 0.05.

Regarding TRABD (UniProt Q9H4I3), the log2 fold change was 0.029.

As for UBXN8 (UniProt O00124), the log2 fold change was -0.051.

For WEE1 (UniProt P30291), the log2 fold change is -0.103.

As to UCHL5 isoform 3 (UniProt Q9Y5K5), the log2 fold change was 0.074.

With UFM1 (UniProt P61960), the log2 fold change is 0.043.

Turning to TMEM9B (UniProt Q9NQ34), the log2 fold change was -0.023.

For the target VKORC1 (UniProt Q9BQB6), the log2 fold change is 0.072.
